This is an account of results in PubChem BioAssay (EPA / NIEHS).

Test [1] in a line: BSK_CASM3C_SRB: Viability Assessment in the BioMAP Diversity Plus: CASM3C Assay (AID 2283050).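 Note: total protein by SRB staining as cytotoxicity measure in parallel cultures; cells exposed to compound for 24 h.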 The conditions noted are these: primary human coronary artery smooth muscle cells.
Read-out in test [2]: Thrombomodulin, THBD (gene 7056)
In words: BSK_CASM3C_Thrombomodulin: BioMAP Diversity Plus: CASM3C Assay for Thrombomodulin Biomarker Activity (AID 2283051).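 Note: thrombomodulin protein level measured by ELISA 24 h after dosing.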 The conditions noted are these: primary human coronary artery smooth muscle cells; actives raise or lower the signal.

Read-out in test [3]: Tissue Factor, F3 (gene 2152)
In words: BSK_CASM3C_TissueFactor: BioMAP Diversity Plus: CASM3C Assay for Tissue Factor Biomarker Activity (AID 2283052).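 Note: cell surface tissue factor protein level read by ELISA.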 The conditions noted are these: primary human coronary artery smooth muscle cells; actives raise or lower the signal.

Read-out in test [4]: Interferon-gamma inducible Protein 10 (IP10), CXCL10 (gene 3627)
Kind of test: BSK_hDFCGF_IP10: BioMAP Diversity Plus: hDFCGF Assay for Interferon-gamma inducible Protein 10 (IP10) Biomarker Activity (AID 2283053). The conditions noted are these: primary human foreskin fibroblasts; actives raise or lower the signal. Put shortly:
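IP-10 levels, quantified by ELISA, are taken from human foreskin fibroblast cultures 24 h after chemical treatment, with DMSO serving as negative control and baseline for bidirectional analysis.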

Read-out in test [5]: Urokinase-type plasminogen activator receptor (uPAR), PLAUR (gene 5329)
In words: BSK_CASM3C_uPAR: BioMAP Diversity Plus: CASM3C Assay for Urokinase-type plasminogen activator receptor (uPAR) Biomarker Activity (AID 2283054).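 Note: cell-surface uPAR protein level quantified by ELISA.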 The following applies: primary human coronary artery smooth muscle cells; actives raise or lower the signal.

Read-out in test [6]: Vascular cell adhesion molecule 1 (VCAM1), VCAM1 (gene 7412)
Kind of test: BSK_CASM3C_VCAM1: BioMAP Diversity Plus: CASM3C Assay for Vascular cell adhesion molecule 1 (VCAM1) Biomarker Activity (AID 2283055).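 Note: VCAM-1 protein level quantified by ELISA on the cells.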 The conditions noted are these: primary human coronary artery smooth muscle cells; actives raise or lower the signal.

Read-out in test [7]: Collagen III, COL3A1 (gene 1281)
Kind of test: BSK_hDFCGF_CollagenIII: BioMAP Diversity Plus: hDFCGF Assay for Collagen III Biomarker Activity (AID 2283056). The conditions noted are these: primary human foreskin fibroblasts; actives raise or lower the signal. Put shortly:
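Response relative to DMSO, fitted in both directions, reflects ELISA-measured collagen III in human primary skin fibroblasts 24 h after compound addition.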

Read-out in test [8]: Epidermal growth factor receptor (EGFR), EGFR (gene 1956)
Kind of test: BSK_hDFCGF_EGFR: BioMAP Diversity Plus: hDFCGF Assay for Epidermal growth factor receptor (EGFR) Biomarker Activity (AID 2283057). The following applies: primary human foreskin fibroblasts; actives raise or lower the signal. Put shortly:
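Measured by ELISA: EGFR levels on primary human foreskin fibroblasts 24 h after chemical treatment, analysed relative to DMSO with bidirectional fitting.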

Read-out in test [9]: Interleukin-8 (IL8), CXCL8 (gene 3576)
Kind of test: BSK_hDFCGF_IL8: BioMAP Diversity Plus: hDFCGF Assay for Interleukin-8 (IL8) Biomarker Activity (AID 2283058). The following applies: primary human foreskin fibroblasts; actives raise or lower the signal. Put shortly:
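Fibroblast monolayers (human foreskin, hDFCGF) received test chemical for 24 h before ELISA detection of IL-8; either increases or decreases relative to DMSO count as activity.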

A short description of test [10]: BSK_hDFCGF_Proliferation: Cell Proliferation Assessment in the BioMAP Diversity Plus: hDFCGF Assay (AID 2283059).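 Note: curves fitted for both rise and fall of signal versus DMSO baseline.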 The conditions noted are these: primary human foreskin fibroblasts. Put shortly: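 This proliferation readout used SRB total-protein staining of human foreskin fibroblasts […], normalized to DMSO with bidirectional curve fitting.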

Each structure is given as a SMILES string. Calls of active or inactive are those of the source. Rule for the calls: active = hit-call score of the fitted dose curve at least 0.9, where 1 is the maximum; inactive = score below 0.9.

For `OC(c1ccc(Cl)cc1)(c1ccc(Cl)cc1)C(Cl)(Cl)Cl`, the half-maximal activity concentration (AC50) (commonly the midpoint of the concentration-response curve, whichever way the signal moves) in [1] is 35.2 µM (active); in test [2], 33.1 µM (active); in [4] it was 9.87 µM (active); in test [5], 32.9 µM (active); in test [6], 27.2 µM (active); in test [7], 10.3 µM (active). Moreover, the half-maximal activity concentration (AC50) in test [9] was 11 µM (active); in test [10] it was 10 µM (active). For the same compound, the outcome in test [3] and in test [8] was inactive.

For `CC(C)NC(=O)N1CC(=O)N(c2cc(Cl)cc(Cl)c2)C1=O`, the result in [1], in [2], in test [3], in [4], in test [5] and in [6] was inactive. The outcome in [8], in test [9] and in [10] was inactive. Moreover, the AC50 in test [7] is 0.702 µM (active).

Consider `CN/C(=N\[N+](=O)[O-])NCc1cnc(Cl)s1`, for which the result in test [1], in test [2], in test [3], in test [4], in test [5] and in test [6] was inactive. In addition, the result in test [7], in test [8], in test [9] and in test [10] was inactive.

As for `CCNC(=O)NC(=O)C(C#N)=NOC`, the result in test [1], in test [3], in test [4], in test [5], in test [6] and in [7] was inactive. Moreover, the outcome in test [8], in [9] and in test [10] was inactive. In [2], the concentration at half-maximal activity (AC50) is 15.9 µM (active).

Turning to `CCCN(CC)CC1COC2(CCC(C(C)(C)C)CC2)O1` (stereo not given), the result in test [1], in test [2], in [3], in test [5], in test [6] and in test [8] was inactive. Besides, the result in test [9] was inactive. Further, the half-maximal activity concentration (AC50) in test [4] was 1.98 µM (active); in test [7], 1.25 µM (active); in test [10] it was 5.6 µM (active).

Regarding `O=C(O)c1c(Cl)ccc2cc(Cl)cnc12`, the result in test [1], in test [2], in [3], in test [4], in [5] and in test [6] was inactive. The result in test [7], in test [8], in test [9] and in [10] was inactive.

In the case of `CCCCC(C#N)(Cn1cncn1)c1ccc(Cl)cc1` (stereo not given), the result in test [1], in [2], in test [3], in test [4], in test [6] and in test [7] was inactive. Besides, the result in [8], in test [9] and in test [10] was inactive. In test [5], the half-maximal activity concentration (AC50) is 1.12 µM (active).

Turning to `CC1(C)C(C=C(Cl)Cl)C1C(=O)OC(C#N)c1cccc(Oc2ccccc2)c1` (stereo not given), the outcome in test [1], in test [2], in [3], in test [4], in test [5] and in test [6] was inactive. For the same compound, the result in test [7], in [8], in test [9] and in [10] was inactive.

Consider `CCOc1nc(C(Cl)(Cl)Cl)ns1`, for which the result in test [1], in test [2], in test [3], in test [4], in [5] and in test [6] was inactive. Also, the outcome in [7], in test [8], in [9] and in [10] was inactive.

On to `CCOP(=O)(OCC)Oc1nc(Cl)c(Cl)cc1Cl`, for which the result in test [1], in [3], in test [5], in [6], in test [8] and in test [9] was inactive. The half-maximal activity concentration (AC50) is 0.297 µM (active) in [2], 20 µM (active) in test [4], 3.97 µM (active) in [7] and 12 µM (active) in [10].

On to `CC(C)Nc1nc(Cl)nc(NC(C)C)n1`, for which the result in [1], in test [2], in test [3], in test [4], in test [6] and in [7] was inactive. Moreover, the outcome in test [8], in test [9] and in test [10] was inactive. For the same compound, the concentration at half-maximal activity (AC50) in test [5] is 13.6 µM (active).

In the case of `CN=C=S`, the result in test [1], in test [2], in [3], in [5], in [6] and in test [7] was inactive. Further, the outcome in test [9] and in [10] was inactive. Also, the half-maximal activity concentration (AC50) in test [4] is 16.6 µM (active); in test [8], 5.42 µM (active).

Take `COCc1cnc(C2=NC(C)(C(C)C)C(=O)N2)c(C(=O)O)c1` (stereo not given): the result in test [1], in test [2], in [3], in test [4], in test [5] and in test [6] was inactive. For the same compound, the result in test [7], in test [8], in test [9] and in test [10] was inactive.

As for `CCC(C)n1c(=O)[nH]c(C)c(Br)c1=O` (stereo not given), the result in [1], in test [2], in test [3], in test [4], in test [5] and in test [6] was inactive. Also, the result in test [7], in test [8], in test [9] and in test [10] was inactive.

On to `COC(=O)c1c(C(F)F)nc(C(F)(F)F)c(C2=NCCS2)c1CC(C)C`, for which the result in [1], in [3], in [5], in test [6], in test [7] and in [8] was inactive. In addition, the result in [9] and in test [10] was inactive. Besides, the AC50 in [2] was 18 µM (active); in test [4], 6.09 µM (active).

On to `CC1(C)CCC(=Cc2ccc(Cl)cc2)C1(O)Cn1cncn1` (stereo not given), for which the outcome in [1], in test [2], in [3], in [4], in test [5] and in test [6] was inactive. For the same compound, the outcome in test [7], in test [8] and in test [9] was inactive. Further, the AC50 in test [10] was 1.31 µM (active).

Consider `CSC(=O)c1c(C(F)F)nc(C(F)(F)F)c(C(=O)SC)c1CC(C)C`, for which the outcome in [1], in [3], in test [5], in test [6], in [7] and in test [8] was inactive. Also, the outcome in [9] was inactive. Further, the half-maximal activity concentration (AC50) was 20 µM (active) in test [2], 25.5 µM (active) in [4] and 30.6 µM (active) in [10].

For `COCC(=O)N(c1c(C)cccc1C)C(C)C(=O)OC` (stereo not given), the result in test [1], in [2], in test [3], in test [4], in test [5] and in test [6] was inactive. Also, the result in test [7], in test [8], in test [9] and in [10] was inactive.
